For one sequence, binding signal results are on record in article PMC7862700, “An all-to-all approach to the identification of sequence-specific readers for epigenetic DNA modifications on cytosine”.

Test in all cases: DAPPL (digital affinity profiling via proximity ligation, sequencing); 10 mM Tris-HCl pH 7.5, 50 mM NaCl, 1 mM DTT, 4% glycerol, room temperature, 30 min; GST-TFs on glutathione beads, 16-mer random dsDNA library, 0.1% formaldehyde crosslink after washing; high values mean tight binding
One experiment addresses T1, FEV (Homo sapiens, UniProt Q99581 1-238).
T1 sequence: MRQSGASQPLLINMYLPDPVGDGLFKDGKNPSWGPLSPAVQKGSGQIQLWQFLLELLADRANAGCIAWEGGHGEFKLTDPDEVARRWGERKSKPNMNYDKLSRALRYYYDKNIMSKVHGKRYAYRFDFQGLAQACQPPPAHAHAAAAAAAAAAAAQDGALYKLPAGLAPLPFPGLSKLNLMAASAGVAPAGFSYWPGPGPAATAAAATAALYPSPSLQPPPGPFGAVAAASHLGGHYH
Particulars: protein: recombinant; tags: N-terminal GST; dsDNA, one strand shown. A digest of the protocol: (§1)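 After expression in yeast as GST fusions, human transcription factors were bound to glutathione beads, DNA-barcoded and mixed with a tag-only sample. The pools were incubated with 200 nmole of a 16-mer random double-stranded DNA library in Tris/NaCl/DTT/glycerol buffer (30 min, room temperature), washed and crosslinked with 0.1% formaldehyde. Proximity ligation with BsaI/T4 ligase ran for 1 h at 37 °C, before PCR amplification and sequencing on an Illumina NextSeq500. Binding signal is a hexamer's read frequency for a factor divided by its frequency for the tag-only sample.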

A further experiment addresses ETV5 (Homo sapiens, UniProt P41161 1-510). Particulars: protein: recombinant; tags: N-terminal GST; dsDNA, one strand shown. A digest of the protocol: as §1
Another experiment deals with HSF1 (Homo sapiens, UniProt Q00613 1-529). The settings on record: protein: recombinant; tags: N-terminal GST; chain copies: 3; dsDNA, one strand shown. A digest of the protocol:
as §1

The target of the next experiment is T2, SPIC (Homo sapiens, UniProt Q8N5J4 1-248).
T2 sequence: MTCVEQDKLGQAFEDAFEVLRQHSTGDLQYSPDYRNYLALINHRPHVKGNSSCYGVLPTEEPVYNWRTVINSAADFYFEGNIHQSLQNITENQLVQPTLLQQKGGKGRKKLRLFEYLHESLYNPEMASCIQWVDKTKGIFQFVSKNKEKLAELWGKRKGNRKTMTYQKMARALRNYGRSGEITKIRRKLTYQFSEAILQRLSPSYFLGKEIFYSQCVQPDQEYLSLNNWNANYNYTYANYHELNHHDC
The settings on record: protein: recombinant; tags: N-terminal GST; dsDNA, one strand shown. A digest of the protocol: as §1

A further experiment deals with ELF4 (Homo sapiens, UniProt Q99607 1-663). The settings on record: protein: recombinant; tags: N-terminal GST; dsDNA, one strand shown. A digest of the protocol:
as §1

For a further experiment, the target named is T3, ELK4 (Homo sapiens, UniProt P28324-2 1-405).
T3 sequence: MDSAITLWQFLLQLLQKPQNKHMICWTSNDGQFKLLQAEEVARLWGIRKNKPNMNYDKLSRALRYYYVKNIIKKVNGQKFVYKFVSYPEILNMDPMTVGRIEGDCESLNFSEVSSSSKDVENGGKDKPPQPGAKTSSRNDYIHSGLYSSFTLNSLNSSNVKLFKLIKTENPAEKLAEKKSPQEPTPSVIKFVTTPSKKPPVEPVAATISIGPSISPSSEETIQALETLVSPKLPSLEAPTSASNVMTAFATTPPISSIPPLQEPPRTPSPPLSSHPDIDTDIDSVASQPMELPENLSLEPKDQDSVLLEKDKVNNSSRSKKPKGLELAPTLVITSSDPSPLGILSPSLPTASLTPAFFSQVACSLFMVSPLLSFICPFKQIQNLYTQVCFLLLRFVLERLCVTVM
Particulars: protein: recombinant; tags: N-terminal GST; dsDNA, one strand shown. In short, it runs like this:
as §1

For the next experiment, the target named is T4, ETV2 (Homo sapiens, UniProt O00321 1-342).
T4 sequence: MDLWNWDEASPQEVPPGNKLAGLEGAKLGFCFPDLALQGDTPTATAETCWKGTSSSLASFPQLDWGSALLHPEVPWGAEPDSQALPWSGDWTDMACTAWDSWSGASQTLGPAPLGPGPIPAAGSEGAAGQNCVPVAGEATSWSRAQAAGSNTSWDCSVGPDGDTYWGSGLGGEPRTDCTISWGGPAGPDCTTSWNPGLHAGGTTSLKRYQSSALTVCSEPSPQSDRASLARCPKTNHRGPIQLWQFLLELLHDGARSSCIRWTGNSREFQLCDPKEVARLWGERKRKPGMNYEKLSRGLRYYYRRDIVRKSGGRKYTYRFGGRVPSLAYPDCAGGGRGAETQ
Particulars: protein: recombinant; tags: N-terminal GST; dsDNA, one strand shown. A digest of the protocol: as §1

In a further experiment the target is T5, ELF3 (Homo sapiens, UniProt P78545 1-371).
T5 sequence: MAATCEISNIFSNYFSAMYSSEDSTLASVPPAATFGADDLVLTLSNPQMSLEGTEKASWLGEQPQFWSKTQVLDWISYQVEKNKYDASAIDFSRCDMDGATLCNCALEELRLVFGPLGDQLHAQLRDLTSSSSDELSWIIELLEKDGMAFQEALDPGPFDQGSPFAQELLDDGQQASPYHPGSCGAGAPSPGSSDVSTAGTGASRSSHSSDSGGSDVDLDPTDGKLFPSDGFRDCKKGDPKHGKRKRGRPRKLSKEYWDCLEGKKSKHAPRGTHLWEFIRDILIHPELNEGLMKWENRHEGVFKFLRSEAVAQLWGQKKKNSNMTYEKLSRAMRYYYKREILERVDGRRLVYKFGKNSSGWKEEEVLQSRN
Particulars: protein: recombinant; tags: N-terminal GST; dsDNA, one strand shown. A digest of the protocol: as §1

The target of the next experiment is CRX (Homo sapiens, UniProt O43186 1-299). The settings on record: protein: recombinant; tags: N-terminal GST; dsDNA, one strand shown. In short, it runs like this: as §1
CRX, sequence (O43186 whole entry): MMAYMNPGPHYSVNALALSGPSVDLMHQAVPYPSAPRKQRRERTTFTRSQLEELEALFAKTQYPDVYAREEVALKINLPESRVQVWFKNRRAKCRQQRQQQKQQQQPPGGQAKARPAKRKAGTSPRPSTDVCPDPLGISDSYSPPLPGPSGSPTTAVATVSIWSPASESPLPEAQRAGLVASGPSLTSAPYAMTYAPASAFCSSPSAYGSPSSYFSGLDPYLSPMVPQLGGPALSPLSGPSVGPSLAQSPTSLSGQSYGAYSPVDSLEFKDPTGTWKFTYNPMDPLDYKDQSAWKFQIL
For another experiment, the target named is ETV1 (Homo sapiens, UniProt P50549 1-477). The settings on record: protein: recombinant; tags: N-terminal GST; dsDNA, one strand shown. A digest of the protocol: as §1
ETV1, sequence (P50549 whole entry): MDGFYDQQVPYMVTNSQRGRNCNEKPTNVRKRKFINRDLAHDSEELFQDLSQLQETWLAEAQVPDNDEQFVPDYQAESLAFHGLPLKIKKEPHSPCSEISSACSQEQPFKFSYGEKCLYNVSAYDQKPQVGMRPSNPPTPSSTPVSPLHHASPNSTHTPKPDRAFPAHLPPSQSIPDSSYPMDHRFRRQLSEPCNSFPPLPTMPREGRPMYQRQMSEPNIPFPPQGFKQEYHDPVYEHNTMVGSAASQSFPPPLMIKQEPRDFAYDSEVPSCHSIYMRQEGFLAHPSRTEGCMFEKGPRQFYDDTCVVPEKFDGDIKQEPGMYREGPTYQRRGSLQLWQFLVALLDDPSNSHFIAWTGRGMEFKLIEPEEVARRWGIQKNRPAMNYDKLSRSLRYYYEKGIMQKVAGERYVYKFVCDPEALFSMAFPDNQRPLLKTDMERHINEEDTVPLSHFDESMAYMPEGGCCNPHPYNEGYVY
A further experiment concerns the target T6, ERF (Homo sapiens, UniProt P50548 1-548).
T6 sequence: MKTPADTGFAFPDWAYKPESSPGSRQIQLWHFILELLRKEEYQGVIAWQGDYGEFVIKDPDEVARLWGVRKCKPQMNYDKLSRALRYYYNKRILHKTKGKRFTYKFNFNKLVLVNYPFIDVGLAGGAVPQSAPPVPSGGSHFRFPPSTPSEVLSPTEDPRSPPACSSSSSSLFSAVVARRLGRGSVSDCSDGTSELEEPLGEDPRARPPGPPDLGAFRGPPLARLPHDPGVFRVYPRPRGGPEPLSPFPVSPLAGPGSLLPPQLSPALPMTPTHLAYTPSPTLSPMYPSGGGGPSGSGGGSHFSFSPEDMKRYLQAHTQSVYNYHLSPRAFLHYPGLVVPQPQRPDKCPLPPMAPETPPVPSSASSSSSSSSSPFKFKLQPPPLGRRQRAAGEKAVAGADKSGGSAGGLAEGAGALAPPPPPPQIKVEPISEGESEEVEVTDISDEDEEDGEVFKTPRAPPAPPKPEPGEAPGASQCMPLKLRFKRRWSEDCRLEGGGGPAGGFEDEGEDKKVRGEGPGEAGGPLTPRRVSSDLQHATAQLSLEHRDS
Particulars: protein: recombinant; tags: N-terminal GST; dsDNA, one strand shown. A digest of the protocol: as §1

Another experiment addresses T7, ETV3L (Homo sapiens, UniProt Q6ZN32 1-361).
T7 sequence: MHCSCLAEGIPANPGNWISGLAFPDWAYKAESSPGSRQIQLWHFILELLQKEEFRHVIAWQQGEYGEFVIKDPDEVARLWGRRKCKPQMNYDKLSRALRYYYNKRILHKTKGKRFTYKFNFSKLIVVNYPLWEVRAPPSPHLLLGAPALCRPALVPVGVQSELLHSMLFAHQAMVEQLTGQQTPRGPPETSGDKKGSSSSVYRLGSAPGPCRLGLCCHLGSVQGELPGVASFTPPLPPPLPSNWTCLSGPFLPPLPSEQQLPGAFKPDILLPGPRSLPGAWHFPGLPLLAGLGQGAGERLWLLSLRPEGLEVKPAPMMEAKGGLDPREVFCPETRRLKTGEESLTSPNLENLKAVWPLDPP
Particulars: protein: recombinant; tags: N-terminal GST; dsDNA, one strand shown. A digest of the protocol: as §1

The target of another experiment is T8, ETS2 (Homo sapiens, UniProt P15036 1-469).
T8 sequence: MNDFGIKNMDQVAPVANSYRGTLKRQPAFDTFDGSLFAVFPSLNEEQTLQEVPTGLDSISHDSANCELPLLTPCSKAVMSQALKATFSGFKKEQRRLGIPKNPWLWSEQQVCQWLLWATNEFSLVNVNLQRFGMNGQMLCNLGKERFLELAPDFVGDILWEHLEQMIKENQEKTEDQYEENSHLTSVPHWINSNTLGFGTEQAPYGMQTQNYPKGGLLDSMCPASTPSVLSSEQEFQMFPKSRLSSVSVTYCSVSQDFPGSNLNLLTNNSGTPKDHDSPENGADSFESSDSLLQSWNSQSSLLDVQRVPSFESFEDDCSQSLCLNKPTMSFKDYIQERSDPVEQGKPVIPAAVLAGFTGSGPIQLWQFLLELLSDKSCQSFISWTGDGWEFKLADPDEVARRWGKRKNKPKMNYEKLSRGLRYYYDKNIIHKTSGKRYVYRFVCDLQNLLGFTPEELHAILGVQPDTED
The settings on record: protein: recombinant; tags: N-terminal GST; dsDNA, one strand shown. A digest of the protocol: as §1

In a further experiment the target is T9, SPDEF (Homo sapiens, UniProt O95238 1-335).
T9 sequence: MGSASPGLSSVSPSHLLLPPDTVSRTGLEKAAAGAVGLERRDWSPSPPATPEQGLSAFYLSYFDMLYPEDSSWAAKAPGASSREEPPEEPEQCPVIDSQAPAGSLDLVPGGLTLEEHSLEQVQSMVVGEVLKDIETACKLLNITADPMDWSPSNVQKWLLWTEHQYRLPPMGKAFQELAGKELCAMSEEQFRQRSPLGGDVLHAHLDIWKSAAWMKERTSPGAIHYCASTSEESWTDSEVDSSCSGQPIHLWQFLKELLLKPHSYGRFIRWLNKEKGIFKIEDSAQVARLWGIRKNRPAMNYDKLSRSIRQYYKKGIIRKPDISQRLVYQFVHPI
The settings on record: protein: recombinant; tags: N-terminal GST; dsDNA, one strand shown. A digest of the protocol:
as §1

The target of another experiment is T10, ETV7 (Homo sapiens, UniProt Q9Y603 1-341).
T10 sequence: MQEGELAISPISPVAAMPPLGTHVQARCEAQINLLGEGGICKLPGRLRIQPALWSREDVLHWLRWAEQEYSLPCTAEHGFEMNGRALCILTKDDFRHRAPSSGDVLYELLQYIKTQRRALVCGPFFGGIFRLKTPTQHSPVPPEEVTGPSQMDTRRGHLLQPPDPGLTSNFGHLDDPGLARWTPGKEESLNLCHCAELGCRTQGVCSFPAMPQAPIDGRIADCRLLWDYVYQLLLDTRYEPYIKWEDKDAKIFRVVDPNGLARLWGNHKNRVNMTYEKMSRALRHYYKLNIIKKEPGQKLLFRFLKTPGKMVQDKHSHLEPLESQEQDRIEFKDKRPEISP
The settings on record: protein: recombinant; tags: N-terminal GST; dsDNA, one strand shown. In short, it runs like this:
as §1

The target in the next experiment is T11, ELF5 (Homo sapiens, UniProt Q9UKW6-2 1-255).
T11 sequence: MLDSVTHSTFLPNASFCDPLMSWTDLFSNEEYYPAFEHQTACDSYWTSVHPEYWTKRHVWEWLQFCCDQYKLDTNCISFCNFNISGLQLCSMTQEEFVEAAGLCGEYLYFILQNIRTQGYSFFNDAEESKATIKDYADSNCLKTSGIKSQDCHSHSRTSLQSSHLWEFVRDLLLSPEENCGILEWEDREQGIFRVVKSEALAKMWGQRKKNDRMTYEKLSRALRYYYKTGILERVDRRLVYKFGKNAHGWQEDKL
Particulars: protein: recombinant; tags: N-terminal GST; dsDNA, one strand shown. A digest of the protocol:
as §1

The target in the next experiment is T12, ETV3 (Homo sapiens, UniProt P41162-2 1-143).
T12 sequence: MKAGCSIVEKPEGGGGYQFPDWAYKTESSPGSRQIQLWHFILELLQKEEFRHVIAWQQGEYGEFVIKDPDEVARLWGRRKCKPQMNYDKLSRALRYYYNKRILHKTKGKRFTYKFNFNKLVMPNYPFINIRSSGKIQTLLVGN
The settings on record: protein: recombinant; tags: N-terminal GST; dsDNA, one strand shown. A digest of the protocol: as §1

For the next experiment, the target named is ETV6 (Homo sapiens, UniProt P41212 1-452). The settings on record: protein: recombinant; tags: N-terminal GST; dsDNA, one strand shown. In short, it runs like this: as §1
ETV6, sequence (P41212 whole entry): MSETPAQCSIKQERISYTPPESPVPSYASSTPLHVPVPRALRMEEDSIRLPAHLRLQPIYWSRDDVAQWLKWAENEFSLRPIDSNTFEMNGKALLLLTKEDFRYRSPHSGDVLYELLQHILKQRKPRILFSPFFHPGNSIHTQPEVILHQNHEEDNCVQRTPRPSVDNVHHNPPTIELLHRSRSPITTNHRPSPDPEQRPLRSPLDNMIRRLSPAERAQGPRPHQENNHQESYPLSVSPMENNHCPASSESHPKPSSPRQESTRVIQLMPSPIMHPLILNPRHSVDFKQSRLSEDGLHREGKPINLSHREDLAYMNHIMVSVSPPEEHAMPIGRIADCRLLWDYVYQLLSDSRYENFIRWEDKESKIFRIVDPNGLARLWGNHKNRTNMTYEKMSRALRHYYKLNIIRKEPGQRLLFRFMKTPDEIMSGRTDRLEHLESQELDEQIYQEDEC

ELF4, sequence (Q99607 whole entry): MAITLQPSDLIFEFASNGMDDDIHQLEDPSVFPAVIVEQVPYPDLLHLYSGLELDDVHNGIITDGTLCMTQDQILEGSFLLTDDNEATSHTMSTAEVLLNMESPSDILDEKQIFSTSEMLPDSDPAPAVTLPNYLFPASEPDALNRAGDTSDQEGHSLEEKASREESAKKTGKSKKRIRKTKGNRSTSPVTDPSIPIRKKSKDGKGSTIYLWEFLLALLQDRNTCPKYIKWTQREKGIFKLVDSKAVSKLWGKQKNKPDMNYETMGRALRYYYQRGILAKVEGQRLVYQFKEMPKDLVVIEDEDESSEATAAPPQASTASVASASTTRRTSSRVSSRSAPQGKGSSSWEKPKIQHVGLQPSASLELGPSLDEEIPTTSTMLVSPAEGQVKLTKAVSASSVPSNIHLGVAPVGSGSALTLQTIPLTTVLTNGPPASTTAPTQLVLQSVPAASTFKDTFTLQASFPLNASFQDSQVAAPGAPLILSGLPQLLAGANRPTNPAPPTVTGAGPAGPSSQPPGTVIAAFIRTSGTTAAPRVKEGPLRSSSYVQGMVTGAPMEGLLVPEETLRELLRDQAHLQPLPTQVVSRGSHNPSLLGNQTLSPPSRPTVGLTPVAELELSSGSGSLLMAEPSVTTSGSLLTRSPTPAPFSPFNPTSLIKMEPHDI
HSF1, sequence (Q00613 whole entry): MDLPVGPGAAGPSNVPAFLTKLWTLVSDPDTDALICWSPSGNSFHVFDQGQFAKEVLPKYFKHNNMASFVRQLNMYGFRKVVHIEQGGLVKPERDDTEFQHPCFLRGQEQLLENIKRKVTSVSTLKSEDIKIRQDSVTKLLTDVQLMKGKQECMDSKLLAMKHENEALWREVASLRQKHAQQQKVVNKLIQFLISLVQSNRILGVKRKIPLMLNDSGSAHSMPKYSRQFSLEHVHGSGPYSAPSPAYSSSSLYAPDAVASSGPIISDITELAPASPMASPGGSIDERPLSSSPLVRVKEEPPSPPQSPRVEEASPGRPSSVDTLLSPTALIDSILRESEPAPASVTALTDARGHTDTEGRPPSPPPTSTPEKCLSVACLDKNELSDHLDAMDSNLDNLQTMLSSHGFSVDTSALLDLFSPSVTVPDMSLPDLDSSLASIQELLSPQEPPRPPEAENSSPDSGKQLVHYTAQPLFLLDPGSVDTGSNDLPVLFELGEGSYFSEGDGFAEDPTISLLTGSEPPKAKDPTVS
ETV5, sequence (P41161 whole entry): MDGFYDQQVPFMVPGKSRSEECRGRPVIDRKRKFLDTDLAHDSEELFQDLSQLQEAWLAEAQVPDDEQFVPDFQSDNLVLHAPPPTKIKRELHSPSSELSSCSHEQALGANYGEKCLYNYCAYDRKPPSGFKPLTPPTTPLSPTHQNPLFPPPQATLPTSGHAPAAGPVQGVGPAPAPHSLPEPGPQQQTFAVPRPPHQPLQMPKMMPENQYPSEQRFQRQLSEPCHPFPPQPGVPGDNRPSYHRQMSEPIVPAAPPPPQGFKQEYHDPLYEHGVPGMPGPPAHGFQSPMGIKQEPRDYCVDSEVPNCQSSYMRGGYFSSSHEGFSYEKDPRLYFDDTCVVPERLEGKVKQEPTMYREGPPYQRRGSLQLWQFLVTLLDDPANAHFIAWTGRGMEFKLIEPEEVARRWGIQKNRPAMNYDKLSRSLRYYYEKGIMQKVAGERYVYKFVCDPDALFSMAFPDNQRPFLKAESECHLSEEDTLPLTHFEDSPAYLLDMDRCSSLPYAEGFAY

On to GATATA, for which the binding signal with FEV is 1.08 fold enrichment (6-mer frequency, TF over GST control); in the experiment with ETV5, 1.13 fold enrichment (6-mer frequency, TF over GST control); with HSF1, 1.09 fold enrichment (6-mer frequency, TF over GST control); in the experiment with SPIC, 1.13 fold enrichment (6-mer frequency, TF over GST control); with ELF4 it was 1.06 fold enrichment (6-mer frequency, TF over GST control); with ELK4 it was 1.18 fold enrichment (6-mer frequency, TF over GST control). Moreover, the binding signal with ETV2 is 1.19 fold enrichment (6-mer frequency, TF over GST control); in the experiment with ELF3, 1.33 fold enrichment (6-mer frequency, TF over GST control); with CRX, 1.19 fold enrichment (6-mer frequency, TF over GST control); in the experiment with ETV1, 1.08 fold enrichment (6-mer frequency, TF over GST control); in the experiment with ERF, 1.15 fold enrichment (6-mer frequency, TF over GST control); in the experiment with ETV3L it was 1.18 fold enrichment (6-mer frequency, TF over GST control). In addition, the binding signal is 1.16 fold enrichment (6-mer frequency, TF over GST control) with ETS2; 1.32 fold enrichment (6-mer frequency, TF over GST control) with SPDEF; 1.1 fold enrichment (6-mer frequency, TF over GST control) with ETV7; 1.13 fold enrichment (6-mer frequency, TF over GST control) with ELF5; 1.09 fold enrichment (6-mer frequency, TF over GST control) in the experiment with ETV3; 1.12 fold enrichment (6-mer frequency, TF over GST control) in the experiment with ETV6.
